AMPAR-TARP mod = modulates AMPAR-stargazin complexes | actives 3.5% (n = 40,000) | O88602+P19491 | calls only at 30 µM | HEK293 GluA2+stargazin, membrane potential dye (FDSS), glutamate EC50; hits were called plate by plate, in both directions;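 active means any of four per-well response measures lying three or more SD from its plate-wide compound average, in either direction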
Target sequence (O88602 whole entry, looked up): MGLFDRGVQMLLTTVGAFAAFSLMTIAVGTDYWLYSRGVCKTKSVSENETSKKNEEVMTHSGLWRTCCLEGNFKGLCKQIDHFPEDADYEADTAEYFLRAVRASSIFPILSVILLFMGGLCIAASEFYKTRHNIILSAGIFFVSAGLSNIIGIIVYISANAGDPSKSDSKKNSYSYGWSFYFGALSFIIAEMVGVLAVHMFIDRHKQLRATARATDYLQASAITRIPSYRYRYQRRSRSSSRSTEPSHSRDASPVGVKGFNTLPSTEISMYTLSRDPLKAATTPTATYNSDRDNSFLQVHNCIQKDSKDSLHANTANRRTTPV
Target sequence (P19491 whole entry, looked up): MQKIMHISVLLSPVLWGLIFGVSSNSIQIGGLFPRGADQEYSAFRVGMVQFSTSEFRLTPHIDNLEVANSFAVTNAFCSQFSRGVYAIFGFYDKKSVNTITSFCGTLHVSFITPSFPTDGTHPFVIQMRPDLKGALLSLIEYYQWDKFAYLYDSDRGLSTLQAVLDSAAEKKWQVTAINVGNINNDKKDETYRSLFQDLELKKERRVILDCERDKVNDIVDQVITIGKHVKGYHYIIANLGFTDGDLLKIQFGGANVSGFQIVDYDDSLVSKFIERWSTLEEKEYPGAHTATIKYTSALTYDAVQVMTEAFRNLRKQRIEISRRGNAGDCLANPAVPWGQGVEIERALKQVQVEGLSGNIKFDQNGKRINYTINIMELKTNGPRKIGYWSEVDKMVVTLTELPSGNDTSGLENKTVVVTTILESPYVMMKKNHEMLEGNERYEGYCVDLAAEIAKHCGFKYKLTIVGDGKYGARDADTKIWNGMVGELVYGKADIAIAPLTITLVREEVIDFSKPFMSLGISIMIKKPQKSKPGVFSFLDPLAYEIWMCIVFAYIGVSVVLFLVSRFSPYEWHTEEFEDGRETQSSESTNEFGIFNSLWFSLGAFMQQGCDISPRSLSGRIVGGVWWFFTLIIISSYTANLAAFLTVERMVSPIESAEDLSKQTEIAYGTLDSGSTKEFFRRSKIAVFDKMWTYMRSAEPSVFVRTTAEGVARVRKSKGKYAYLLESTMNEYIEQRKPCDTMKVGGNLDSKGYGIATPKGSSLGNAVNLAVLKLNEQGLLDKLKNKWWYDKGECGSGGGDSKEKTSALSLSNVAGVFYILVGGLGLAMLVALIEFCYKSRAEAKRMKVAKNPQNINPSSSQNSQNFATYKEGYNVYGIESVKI
GIRK2 act = Activators of human GIRK2-containing channels; 34,000 tested, under 10 active; activation (% efficacy), % for hits at 37.5 µM; P48051; HEK293 GIRK2/NPY4 cells, thallium flux fluorescence;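 active means primary screen hit, no activity in plain HEK293 cells, and in GIRK2-only cells above 5% efficacy rising with concentration; inactive means the rest, including fluorescent compounds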;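 further: efficacy is normalized control-subtracted fluorescence 15 s after thallium addition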
The depositor's hits bear a star. Only a selection was taken, and hits are over-represented in it overall.

How did COc1ccc(Cl)cc1C(=O)Nc1nnc(-c2ccnn2C(C)C)o1 do in these assays?
AMPAR-TARP mod: active; GIRK2 act: inactive

Results for CCc1ccc(S(=O)(=O)N2CCN(c3ccc(-c4ccco4)nn3)CC2)s1 ?
AMPAR-TARP mod: inactive; GIRK2 act: inactive

How did CC(C)S(=O)(=O)c1ccc(C(=O)Nc2nc(-c3ccc(Cl)s3)cs2)cc1 do in these assays?
AMPAR-TARP mod: inactive

What do the screens show for `COc1cccc2sc(N(CCN(C)C)C(=O)c3cc(C)n(C)n3)nc12`?
AMPAR-TARP mod: active; GIRK2 act: inactive

What do the screens show for `O=C(CSc1cc(N2CCCCC2)ncn1)Nc1ccc(F)c(Cl)c1`?
AMPAR-TARP mod: inactive; GIRK2 act: inactive

Results for COC(=O)c1ccc(NC(=O)c2ccc(S(=O)(=O)NCc3cccnc3)o2)cc1 ?
AMPAR-TARP mod: inactive; GIRK2 act: inactive

What do the screens show for `O=C(Nc1nc(CC(=O)N2CCN(c3ncccn3)CC2)cs1)c1ccc(=O)[nH]c1`?
AMPAR-TARP mod: inactive; GIRK2 act: inactive

How did Cc1ccc(CC(=O)Nc2cccc3c2CCCC3)cc1 do in these assays?
AMPAR-TARP mod: inactive

What do the screens show for `CCc1cnc2c(c1SCC(=O)N1CCN(c3ccccc3)CC1)c(=O)n(C)c(=O)n2C`?
AMPAR-TARP mod: inactive; GIRK2 act: inactive

Results for COc1ccccc1OCC(=O)Nc1ccc2c(c1)N(C(=O)C(C)(C)C)CC2 ?
AMPAR-TARP mod: active; GIRK2 act: inactive

How did COC(=O)c1ccc(C(=O)NCC2CCN(C(=O)c3snnc3C)CC2)cc1 do in these assays?
AMPAR-TARP mod: inactive; GIRK2 act: inactive

What do the screens show for `O=C(Nc1ccc(F)cc1)N1CCC2(CC1)NC(=O)N(Cc1ccc(Cl)cc1)C2=O`?
GIRK2 act: inactive

What do the screens show for `CCc1nc(SCC(=O)N(CC)CC)c(C#N)c2c1CCCC2`?
AMPAR-TARP mod: active

Results for FC(F)Sc1ccc(NC(=S)N2CCN(c3ccccc3)CC2)cc1 ?
AMPAR-TARP mod: inactive

What do the screens show for `Cc1cnc2c(c1SCC(=O)N1CCN(c3ccccc3)CC1)c(=O)n(C)c(=O)n2C`?
AMPAR-TARP mod: active; GIRK2 act: inactive

What do the screens show for `COc1ccc(OC)c(NC(=O)c2nn(-c3ccc(F)cc3)cc2OCc2ccccc2)c1`?
AMPAR-TARP mod: inactive; GIRK2 act: inactive

What do the screens show for `O=C(C1c2ccccc2Oc2ccccc21)N(CCc1cccs1)Cc1cccnc1`?
GIRK2 act: inactive

How did CCOC(=O)c1ccccc1NC(=O)CN1CCC(c2nnc(-c3ccco3)o2)CC1 do in these assays?
AMPAR-TARP mod: active; GIRK2 act: inactive

What do the screens show for `CC1CC(C)CN(S(=O)(=O)c2ccc(C(=O)Nc3ccc4ncsc4c3)cc2)C1` (stereo unspecified)?
AMPAR-TARP mod: active; GIRK2 act: inactive

How did COC(=O)c1ccc(-c2csc(NC(=O)c3nn(C)cc3C)n2)cc1 do in these assays?
AMPAR-TARP mod: inactive; GIRK2 act: inactive

What do the screens show for `CC(O)(CNC(=O)Nc1ccc(Cl)c(Cl)c1)c1ccc2c(c1)OCO2` (stereo unspecified)?
AMPAR-TARP mod: active; GIRK2 act: inactive

How did O=C(Cc1cccs1)N1CCN(c2ccccn2)CC1 do in these assays?
AMPAR-TARP mod: inactive

What do the screens show for `NC(=O)CSc1nc(-c2ccccc2)c(NC(=O)c2ccccc2Cl)s1`?
AMPAR-TARP mod: inactive; GIRK2 act: inactive

What do the screens show for `Cc1cc(C(=O)Nc2cccc3c2C(=O)NC3=O)on1`?
AMPAR-TARP mod: active; GIRK2 act: inactive

What do the screens show for `Cc1nc(Sc2nc(C)nc3sc4c(c23)CCC4)c2c3c(sc2n1)CCC3`?
AMPAR-TARP mod: inactive

What do the screens show for `Cc1ccc(C(=O)Nc2nnc(-c3cccs3)o2)cc1`?
AMPAR-TARP mod: inactive

What do the screens show for `O=C(Nc1ccc(O)cc1)C(=O)Nc1ccc(F)c([N+](=O)[O-])c1`?
AMPAR-TARP mod: active; GIRK2 act: inactive

Results for CCN(CC)C(=O)CCCCCn1c(=S)[nH]c2ccccc2c1=O ?
AMPAR-TARP mod: active

Results for COc1ccccc1OCCn1c(CN(C)C(=O)c2ccco2)nc2ccccc21 ?
GIRK2 act: inactive

What do the screens show for `Cn1c(=O)c2c(nc(N3CCOCC3)n2CCCc2ccccc2)n(C)c1=O`?
AMPAR-TARP mod: inactive

What do the screens show for `O=C(CC(Sc1n[nH]c(-c2ccccc2)n1)c1ccccc1)NCCc1ccccc1` (stereo unspecified)?
AMPAR-TARP mod: inactive

Results for COc1cccc2sc(N(CC3CCCO3)C(=O)c3cc(C)no3)nc12 (stereo unspecified) ?
GIRK2 act: inactive

Results for CCOC(=O)N1CCc2nc(NC(=O)c3ccc([N+](=O)[O-])s3)sc2C1 ?
AMPAR-TARP mod: active

Results for Cc1ccc(Cl)cc1S(=O)(=O)NCC(c1cccn1C)N(C)C (stereo unspecified) ?
AMPAR-TARP mod: inactive; GIRK2 act: inactive

How did CCOC(=O)c1c(NC(=O)COc2ccc(Cl)cc2)sc2c1CCN(Cc1ccccc1)C2 do in these assays?
AMPAR-TARP mod: active

How did COc1cc(/C=C/C(=O)N2CCCCCC2)ccc1OCc1ccccc1 do in these assays?
AMPAR-TARP mod: inactive; GIRK2 act: inactive

How did Cc1ccc(-n2nc3c(c2-n2cccc2)CN(C(=O)c2ccc(F)c(F)c2)C3)cc1 do in these assays?
AMPAR-TARP mod: inactive; GIRK2 act: inactive

Results for Cc1ccc(NC(=O)CCSc2ccccc2)cc1N1CCCCC1=O ?
AMPAR-TARP mod: active; GIRK2 act: inactive

How did Cn1c(=O)c2c(ncn2CC(=O)NCc2ccccc2)n(C)c1=O do in these assays?
AMPAR-TARP mod: active

How did CC(C)(C)n1nc2c(c1-n1cccc1)CN(C(=O)c1cccc(-n3cnnn3)c1)C2 do in these assays?
AMPAR-TARP mod: inactive; GIRK2 act: inactive

How did O=C(CCCCn1c(=O)[nH]c2ccccc2c1=O)NC1CCCCC1 do in these assays?
AMPAR-TARP mod: inactive; GIRK2 act: inactive

Results for COc1ccc(OC)c(Nc2nc(CC(=O)Nc3cccc(C)c3C)cs2)c1 ?
AMPAR-TARP mod: inactive; GIRK2 act: inactive

What do the screens show for `Cc1ccc(S(=O)(=O)NCC2CCN(C)CC2)c(C)c1`?
AMPAR-TARP mod: inactive; GIRK2 act: inactive

What do the screens show for `COc1ccc(C(=O)NCC(c2ccc(F)cc2)N2CCOCC2)cc1` (stereo unspecified)?
AMPAR-TARP mod: inactive

What do the screens show for `Cc1nnsc1C(=O)N1CCN(c2ccc(-c3ccccn3)nn2)CC1`?
AMPAR-TARP mod: inactive; GIRK2 act: inactive

How did COc1ccc(OC)c(-c2ccc(=O)n(Cc3ccc([N+](=O)[O-])cc3)n2)c1 do in these assays?
AMPAR-TARP mod: active; GIRK2 act: inactive

How did COc1cc(COCC2CCN(C(=O)c3ccc(Br)o3)CC2)cc(OC)c1 do in these assays?
AMPAR-TARP mod: inactive; GIRK2 act: inactive

Results for COC(=O)c1c(NC(=O)c2cc(C)no2)sc2c1CC(C)(C)NC2(C)C ?
GIRK2 act: inactive

What do the screens show for `CC(C)Cc1cnc2c(c1SCC(=O)N(C(C)C)C(C)C)c(=O)n(C)c(=O)n2C`?
AMPAR-TARP mod: active

How did Cc1cc(NC(=O)c2ccc([N+](=O)[O-])c(C)c2)ccc1N1CCCCC1=O do in these assays?
AMPAR-TARP mod: inactive; GIRK2 act: inactive

Results for Cn1cccc1C(CNC(=O)C1CCN(S(C)(=O)=O)CC1)N1CCCC1 (stereo unspecified) ?
AMPAR-TARP mod: active; GIRK2 act: inactive

Screening results deposited in PubChem BioAssay by several laboratories.
